Compounds with a hit are over-represented: about 2.2% of the library has one in this group of screens.
CHO-K1 Ca ag: counter-screen for M1 agonists: effect in parental CHO-K1 cells. Fluo-8 calcium fluorescence; scaled to maximal ATP response, vehicle zero. activation, % at 3 µM. 360,000 compounds, 0.48% hits. AID 602248, 2012; in the data active = activation above about 15%;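 note: untransfected CHO-K1 host cells lacking M1 receptor as counterscreen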
ANO1 activ: TMEM16A chloride channel activators or potentiators, primary screen, cell-based, HTS; Anoctamin-1 (Mus musculus), Q8BHY3; HEK293 TMEM16A/YFP-H148Q/I152L, iodide quench fluorescence; hits give low values; B-score at 10 µM; 340,000 compounds, 0.3% hits;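 active = fluorescence-ratio B-score plate-corrected deviation score at least 3 library SD below zero, with starting fluorescence score within 5 deviations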;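 note: channel opened by trigger with iodide after compound preincubation; score built on the fluorescence ratio of max minus min over baseline; more negative score means more quench and so TMEM16A activation or potentiation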
Target sequence (Q8BHY3 whole entry, looked up): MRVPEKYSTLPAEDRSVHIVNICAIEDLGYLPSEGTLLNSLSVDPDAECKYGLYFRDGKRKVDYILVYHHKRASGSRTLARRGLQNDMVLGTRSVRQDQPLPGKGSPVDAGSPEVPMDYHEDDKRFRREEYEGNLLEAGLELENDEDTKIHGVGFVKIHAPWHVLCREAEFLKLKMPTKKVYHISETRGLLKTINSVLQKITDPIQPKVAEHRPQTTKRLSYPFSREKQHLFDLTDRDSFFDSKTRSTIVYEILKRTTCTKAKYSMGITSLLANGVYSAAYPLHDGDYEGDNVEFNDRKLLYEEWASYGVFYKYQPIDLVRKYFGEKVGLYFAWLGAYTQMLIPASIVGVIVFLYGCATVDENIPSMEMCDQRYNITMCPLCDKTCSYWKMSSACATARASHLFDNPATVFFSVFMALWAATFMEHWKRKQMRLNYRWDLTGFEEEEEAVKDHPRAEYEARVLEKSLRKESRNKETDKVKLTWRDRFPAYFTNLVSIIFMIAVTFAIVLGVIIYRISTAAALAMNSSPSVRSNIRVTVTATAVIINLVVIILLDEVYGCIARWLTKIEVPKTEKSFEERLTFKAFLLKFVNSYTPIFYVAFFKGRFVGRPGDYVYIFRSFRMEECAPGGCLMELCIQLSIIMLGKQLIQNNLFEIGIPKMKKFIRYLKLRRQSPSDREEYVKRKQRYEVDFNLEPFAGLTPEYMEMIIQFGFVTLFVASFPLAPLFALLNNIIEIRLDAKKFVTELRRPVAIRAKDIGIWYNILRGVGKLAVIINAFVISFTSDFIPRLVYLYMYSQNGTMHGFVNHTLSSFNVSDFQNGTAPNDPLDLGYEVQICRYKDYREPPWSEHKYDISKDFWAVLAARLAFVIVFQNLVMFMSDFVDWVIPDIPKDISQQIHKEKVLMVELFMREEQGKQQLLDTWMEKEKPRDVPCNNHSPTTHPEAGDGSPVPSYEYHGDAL
CHO-K1 Ca PAM: nonselective calcium activators in parental CHO-K1 cells, primary screen, counter-screen for M1 PAM project, cell-based, Fluo-8 calcium fluorescence, full deck, 1536-well; ATP EC20; 0% at ATP EC20, 100% at ATP max; activation, % at 3 µM; AID 602247, 2012; 360,000 compounds, 0.02% hits;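 active = activation above the run cutoff, the mean activation of all test compounds plus 3 SD, cut at about 40% in these data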;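 note: peak over basal fluorescence ratio in a 140 s read after ATP addition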
NTR1 agonist: agonists of human NTR1, primary screen, imaging, U2OS cells, beta-arrestin-GFP, high content; Neurotensin receptor type 1 (Homo sapiens), P30989; AID 493036, 2011; 330,000 compounds, 0.17% hits; NTR1-U2OS beta-arrestin-GFP spot imaging, agonist mode; activation, % at 20 µM;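 active = activation at or above 40% of the spot to cytoplasm intensity ratio, with at least 20 cells analyzed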
ANO1 block: TMEM16A chloride channel inhibitors, primary screen, cell-based, HTS | HEK293 TMEM16A/YFP iodide influx fluorescence, ionomycin | normalized B-score (activity score, 25-100; higher = stronger inhibition) at 10 µM | Anoctamin-1 (Mus musculus), Q8BHY3 | 310,000 compounds, 1.2% hits;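 active = ratio plate-corrected score three or more library SD toward inhibition, starting fluorescence score within five deviations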;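 note: score derived from kinetic fluorescence span divided by baseline fluorescence per well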
CHO-K1 Ca antag: M1 antagonist counterscreen hit in parental CHO-K1 cells | 360,000 compounds, 0.6% hits | inhibition, % at 3 µM | ATP-induced calcium, Fluo-8 fluorescence | AID 602250;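 active = inhibition above a per-plate cutoff, the plate's mean sample inhibition plus 3 SD, cut at about 24% in these data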
A number is an active result; - = inactive; . = not tested or not shown.

SMILES	CHO-K1 Ca ag	ANO1 activ	CHO-K1 Ca PAM	NTR1 agonist	ANO1 block	CHO-K1 Ca antag
Cc1ccc(S(=O)(=O)N(C)C[C@@H]2OCCCC[C@@H](C)Oc3ccc(NS(=O)(=O)c4c(C)noc4C)cc3C(=O)N([C@H](C)CO)C[C@@H]2C)cc1	-	.	-	.	.	-
CCOC(=O)c1ccc(N2C(=O)C=CC2=O)cc1	-	-	-	-	25	-
COCCNC(=O)C1(C)CCCN(Cc2ccc(Cl)nc2)C1 (stereo unspecified)	-	.	-	.	.	-
CCC(C(N)=O)N1C(=O)C2C3CCC(C3)C2C1=O (stereo unspecified)	-	.	-	.	.	-
Nc1ccn(C2C=CC(CO)O2)c(=O)n1 (stereo unspecified)	-	.	-	.	.	-
COc1ccc(C(O)c2ncc(-c3ccccc3Cl)[nH]2)cc1F (stereo unspecified)	-	.	-	.	.	-
O=C(NCc1ccccc1)c1cccc(COc2ccc(Cl)cc2)c1	-	-	-	-	25	-
O=C(Nc1cccnc1)C1Cc2c(-c3ccco3)ccnc2O1 (stereo unspecified)	-	.	-	.	.	-
CNc1nc(NCCOc2ccccc2)c2sccc2n1	-	.	-	.	.	-
CSCCC1NC(=O)N(CC(=O)N2N=C(c3ccc(Cl)cc3)CC2c2ccco2)C1=O (stereo unspecified)	-	-	-	-	25	-
O=S(=O)(NCCCCCNS(=O)(=O)c1ccccc1)c1ccccc1	-	-	-	-	-	24
OCCCNc1nc(-c2ccc(Cl)cc2)nc2ccccc12	-	-6.3	-	-	-	-
Cc1ccccc1/C=C1\Sc2ccc(C(=O)N3CCN(c4ccccn4)CC3)cc2N(C)C1=O	-	-	-	-	-	-
CSc1ccccc1OCc1cc(C(=O)N2CCSCC2)no1	-	-	-	-	-	-
CCOC(=O)COc1ccc(S(=O)(=O)Nc2cccc(SC)c2)cc1	-	-	-	-	25	-
CN(C(=O)Cn1cnc2sccc2c1=O)C1CCCCC1	-	-	-	-	.	-
CC(=O)Nc1ccc(NC(=O)C(C)OC(=O)CCC2CCCC2)cc1 (stereo unspecified)	-	-	-	-	-	24
C=CCc1c(C)nc(C)nc1N/N=C/c1ccccc1O	-	-	-	-	25	-
Cc1cc(C(=O)NC2CCCc3c2cnn3-c2ccc(C(C)(C)C)cc2)nn1C (stereo unspecified)	-	-	-	-	25	24.9
c1ccc(CNc2nc(NCCOc3ccccc3)c3sccc3n2)cc1	35.3	.	-	.	.	27.7
NC(=O)CSc1nnnn1CC(CC(=O)O)c1ccccc1 (stereo unspecified)	-	-	-	-	-	24.8
CCN(CC)S(=O)(=O)c1ccc(-c2nnc(SCC(C)=O)o2)cc1	-	-	-	-	-	-
CCn1c2ccccc2c2cc(CNCc3ccc(OC)cc3OC)ccc21	-	-	-	-	100	-
CCc1ccccc1OCc1nnc(N)s1	-	-	-	-	25	-
N#CCCN1CCN(C(=S)c2ccc(-c3ccc(Cl)cc3)o2)CC1	-	-	-	-	-	27
SMILES	CHO-K1 Ca ag	ANO1 activ	CHO-K1 Ca PAM	NTR1 agonist	ANO1 block	CHO-K1 Ca antag
Cc1cnc(NC(=O)c2cc(S(=O)(=O)N(C)C)ccc2N2CCCC2)s1	-	.	-	-	.	-
COc1cc(CNc2ncnc3c2ncn3[C@H]2CN(Cc3ccc(Cl)cc3)C[C@@H](CO)O2)cc(OC)c1OC	-	.	-	.	.	-
COc1ccc(-c2cc(C(=O)Nc3sc4c(c3C#N)CCCC4)c3ccccc3n2)cc1	-	-	-	.	-	-
C[C@H](O)[C@@H]1C(=O)N2CCc3ccc(-c4ccccc4)cc3[C@@H]2C[C@@H]1N(C)C(=S)Nc1ccc(F)cc1	-	.	-	.	.	-
CC(C)(C)OC(=O)NCCCCCc1nnc(SCC(=O)Nc2cccc(Cl)c2)o1	-	-	-	-	100	-
C/C(=N\N)c1c(-c2ccccc2)c2cc(C)ccc2[nH]c1=O	-	-	-	-	-	-
COc1ccc(CC(=O)Nc2nc(C)cs2)cc1	15.6	-	-	-	-	-
NC(=O)c1ccc(NS(=O)(=O)c2ccc(Br)s2)cc1	-	-21	-	-	.	-
C/C(CS(=O)(=O)c1ccc(Cl)cc1)=N/NC(N)=S	-	-	-	-	-	-
CCCCNC(=O)C1c2ccccc2OCC(=O)N1CCc1ccc(OC)c(OC)c1 (stereo unspecified)	-	.	-	.	.	-
COCCCNc1nc(-c2ccncc2)nc2ccccc12	-	-	-	-	-	-
Cc1cc([N+](=O)[O-])ccc1NCc1ccccc1	-	-	-	-	-	-
Cc1cccc(C)c1NC(=O)COC(=O)c1c2c(nc3ccccc13)/C(=C\c1ccc3c(c1)OCO3)CCC2	41.0	-	-	.	-	27.6
O=[N+]([O-])c1ccc(Oc2cccc3cccnc23)c([N+](=O)[O-])c1	-	-	-	-	-	-
Cc1nccc(-c2cccc(N/N=C(\C#N)C(=O)c3ccccc3)c2)n1	-	-	-	-	100	-
O=C(NCc1cccnc1)c1ccc(-c2ccc(Cl)cc2)o1	-	-	-	-	-	-
Cc1ccc(NC(=O)CN2CCCN(S(=O)(=O)c3ccc(Br)s3)CC2)cc1	-	-	-	-	-	23.8
CCC(C(=O)OCC(=O)Nc1cccc(C(C)=O)c1)c1ccccc1 (stereo unspecified)	-	-	-	-	-	-
Cc1ccc(NC2=NCCCCC2)cc1C	-	-	-	-	-	-
Cc1ccc(O)c(NC(=S)NC(=O)Cc2ccc(Cl)cc2)c1	57.6	-	-	-	-	90.2
CCc1ccc(CN(C)C(=O)CCc2nc3ccccc3n(-c3ccc(OC)cc3)c2=O)cc1	-	-	-	-	100	-
COCCNc1nc(NCc2ccccc2F)c2sccc2n1	-	.	-	.	.	-
O=C(CNCc1ccc(Cl)cc1)Nc1ccc2c(c1)OCCO2	21.5	-	-	-	-	-

Assay outcomes as filed in PubChem.
